This passage reports Potency, outcome and activity change, negative = inhibition results from PubChem BioAssay (NCATS).

Results filed as inconclusive are left out. Where a call stands in place of a potency, no number is given. Unmarked numbers belong to inactive results. The source made the active and inactive calls. Calls come from the whole dose curve; as a rule, active = well fitted curve in the direction sought with a large enough effect; inconclusive = small, poorly fitted or top-dose-only effect, or another doubt; inactive = no such curve, though single readings can be large; an effect the other way counts as inactive or inconclusive.

Experiment [1] addresses Calcium and integrin-binding protein 1 (Homo sapiens) (UniProt Q99828). Nature of the experiment: Primary qHTS for Identification of Calcium Integrin Binding Protein 1 (CIB1) Competitor (AID 1508620).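 Note: GST tagged CIB1 binding a fluorescein labelled alphaIIb integrin peptide tracer; top concentration of the series differs between compounds.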 A digest of the protocol: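 CIB1-GST (1 uM final) and compound incubated 15 min at room temperature before adding FITC-alphaIIb peptide tracer (100 nM final). Competition for binding read by fluorescence polarization (ex 480, em 540) after another 15 min at room temperature.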
On the technique in general: qHTS replaces the single test concentration by a dilution series.

Experiment [2] can be described thus: Primary qHTS for small molecule stabilizers of the endoplasmic reticulum resident proteome: Secreted ER Calcium Modulated Protein (SERCaMP) assay (AID 1508630). In outline:
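The SH-SY5Y reporter protocol was run at 3 concentrations up to 38.3 uM (primary) or 11 concentrations (follow-up): 16 h compound, 100 nM thapsigargin for 4 h, then extracellular luciferase luminescence.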

Chain of Calcium and integrin-binding protein 1 (Homo sapiens) (Q99828 whole entry, looked up): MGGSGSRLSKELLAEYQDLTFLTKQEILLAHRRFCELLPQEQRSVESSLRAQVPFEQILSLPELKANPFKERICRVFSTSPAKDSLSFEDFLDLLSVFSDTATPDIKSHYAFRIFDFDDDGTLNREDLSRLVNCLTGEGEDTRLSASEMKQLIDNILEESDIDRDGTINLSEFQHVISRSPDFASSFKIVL

For the molecule `C[C@@]12C[C@@]3(O)O[C@@H](O1)[C@]1(COC(=O)c4ccccc4)[C@@H]3C[C@@]12O[C@@H]1O[C@H](CO)[C@@H](O)[C@H](O)[C@@H]1O`, the Potency result in experiment [1] was “inactive”. The outcome in experiment [2] was inactive.
`COc1cc(OC)cc(-c2ccc3ncc4ccc(=O)n(-c5ccc(N6CCNCC6)c(C(F)(F)F)c5)c4c3c2)c1`: the Potency entry in experiment [1] is “inactive”. For the same molecule, the outcome in experiment [2] was inactive.
Regarding `CCC(C=C[C@@H]1OC(=O)C=C[C@H]1C)=C[C@H](C)CC=CC(C)=C[C@@H](C)C(=O)[C@@H](C)[C@H](O)[C@@H](C)CC(C)=CC(=O)O`, the activity change, negative = inhibition in experiment [1] is 3.68% [at 2.24 µM].
Regarding `Nc1nc(=O)n([C@H]2CSC(CO)O2)cc1F` (some centres not stated), in experiment [1], the Potency entry is “inactive”. Moreover, the result in experiment [2] was inactive.
Regarding `CC(C)OC(=O)[C@H](C)N[P@](=O)(OC[C@H]1O[C@@H](n2ccc(=O)[nH]c2=O)[C@](C)(F)[C@H]1O)Oc1ccccc1`, the Potency result in experiment [1] was “inactive”. In addition, the result in experiment [2] was inactive.
As to `Cn1cc(C=CC(=O)c2cccc(F)c2)cc1C=CC(=O)NO`, the Potency result in experiment [1] is “inactive”. Moreover, the outcome in experiment [2] was inactive.
Regarding `CCCCCN=C(N)NN=Cc1c[nH]c2ccc(OC)cc12`, the Potency entry in experiment [1] is “inactive”. Moreover, the outcome in experiment [2] was inactive.
Turning to `COC(=O)C=CC(=O)OC`, in experiment [1], the Potency entry was “inactive”. In experiment [2], the result was inactive.
With `CC[C@]12C=CCN3CC[C@@]4(c5cc([C@@]6(C(=O)OC)C[C@H]7C[C@@H](C(C)(F)F)CN(Cc8c6[nH]c6ccccc86)C7)c(OC)cc5N(C)[C@H]4[C@@](O)(C(=O)OC)[C@H]1OC(C)=O)[C@@H]32`, the Potency result in experiment [1] was “inactive”. Also, the result in experiment [2] was inactive.
Consider `O=C1NC(=O)[C@@H](c2cn3c4c(cccc24)CCC3)[C@H]1c1c[nH]c2ccccc12`, for which the Potency entry in experiment [1] is “inactive”. Further, in experiment [2], the outcome was inactive.
As to `N#CC(=C(N)Sc1ccc(N)cc1)c1ccccc1C(F)(F)F`, the Potency result in experiment [1] was “inactive”. Besides, the outcome in experiment [2] was inactive.
For the molecule `CCN(CC)CCNC(=O)c1c(C)[nH]c(C=C2C(=O)Nc3ccc(F)cc32)c1C`, the Potency entry in experiment [1] was “inactive”. For the same molecule, the result in experiment [2] was inactive.
Consider `CC(=O)NCC(=O)N1[C@H]2CC[C@H]1c1cc(Nc3ncc(C(F)(F)F)c(NC4CCC4)n3)ccc12`, for which, in experiment [1], the Potency entry was “inactive”. Also, in experiment [2], the outcome was inactive.
In the case of `CC(C)(C)[C@H](NC(=O)c1ccc(N)c(Cl)c1)C(=O)N1CCC[C@@H]1C(=O)N[C@H](C#N)CC(=O)O`, the results for the activity change, negative = inhibition in experiment [1] and in experiment [2] were -8.66% [at 6.45 µM] and 176% [at 3.88 µM], respectively.
Regarding `CC(C)(C)[N+]([O-])=Cc1ccc(S(=O)(=O)O)cc1S(=O)(=O)O`, in experiment [1], the Potency entry was “inactive”. Also, the result in experiment [2] was inactive.
On to `Cc1ccc([N+](=O)[O-])cc1S(=O)(=O)N(C)N=Cc1cnc2ccc(Br)cn12`, for which the Potency entry in experiment [1] was “inactive”. Besides, the outcome in experiment [2] was inactive.
In the case of `C[C@]12CCC(=O)C=C1[C@@H]1CC1[C@H]1[C@H]3[C@@H]4C[C@H]4[C@@]4(CCC(=O)O4)[C@@]3(C)CC[C@H]12` (some centres not stated), the Potency entry in experiment [1] was “inactive”. In experiment [2], the outcome was inactive.
In the case of `Cc1nc(NC(=O)N2CCC[C@@H]2C(N)=O)sc1-c1ccnc(C(C)(C)C(F)(F)F)c1`, the Potency entry in experiment [1] was “inactive”. Besides, the outcome in experiment [2] was inactive.
Regarding `C[C@H](NCc1ccc2c(c1)nc(NC(=O)c1ccc(-c3cn[nH]c3)s1)n2CCc1ccccc1)C(C)(C)C`, the Potency result in experiment [1] was “inactive”. In experiment [2], the result was inactive.
Take `COC(=O)C1C2CC3c4[nH]c5cc(OC)ccc5c4CCN3CC2CC(OC(=O)c2cc(OC)c(OC)c(OC)c2)C1OC` (configuration not stated): the Potency result in experiment [1] is “inactive”. In addition, the result in experiment [2] was inactive.
In the case of `O=C1NC(=O)C(=Cc2ccc3nccc(-c4ccncc4)c3c2)S1`, the Potency result in experiment [1] is “inactive”. Further, the outcome in experiment [2] was inactive.
`COc1cc([C@@H]2c3cc4c(cc3[C@@H](O[C@@H]3O[C@@H]5CO[C@@H](c6cccs6)O[C@@H]5[C@H](O)[C@@H]3O)[C@H]3COC(=O)[C@H]23)OCO4)cc(OC)c1O`: in experiment [1], the Potency result is “inactive”. The outcome in experiment [2] was inactive.
As for `CN[C@@H]1C[C@H]2O[C@@](C)([C@H]1OC)n1c3ccccc3c3c4c(c5c6ccccc6n2c5c31)C(=O)N[C@H]4O`, the Potency result in experiment [1] is “inactive”. Also, in experiment [2], the outcome was inactive.
On to `CC(C)N(CC[C@H](c1ccccc1)c1cc(CO)ccc1O)C(C)C`, for which the Potency entry in experiment [1] is “inactive”. Also, in experiment [2], the outcome was inactive.
On to `CON=C(C(=O)N[C@@H]1C(=O)N2C(C(=O)O)=C(Cn3ccc(=N)n3CCO)CS[C@H]12)c1csc(N)n1`, for which the Potency entry in experiment [1] is “inactive”. Besides, the result in experiment [2] was inactive.
Take `O=C(NCc1ccccc1)[C@H](Cc1ccccc1)NC(=O)[C@@H]1O[C@@H]1C(=O)NCCc1ccc(O)cc1`: in experiment [1], the Potency result is “inactive”. Besides, in experiment [2], the result was inactive.
Consider `C=CC1=C(C(=O)O)N2C(=O)[C@@H](NC(=O)C(=NO)c3csc(N)n3)[C@H]2SC1`, for which, in experiment [1], the Potency result is “inactive”. Moreover, the outcome in experiment [2] was inactive.
Turning to `CC(=O)C1=C(O)C=C2Oc3c(C(C)=O)c(O)c(C)c(O)c3C2(C)C1=O` (configuration not stated), the Potency entry in experiment [1] is “inactive”. For the same molecule, the outcome in experiment [2] was inactive.
On to `C=C1C(=CC=C2CCC[C@]3(C)[C@@H]([C@H](C)CCCC(C)(C)O)CC[C@@H]23)C[C@@H](O)C[C@@H]1O`, for which the Potency result in experiment [1] is “inactive”. Also, the result in experiment [2] was inactive.
